Records with an inconclusive call do not appear. Active and inactive are the calls of the source. Calls follow the shape of the dose curve; as a rule, active = well fitted cell-killing curve with a large enough effect in the repeat runs; inconclusive = weak or mixed curves; inactive = flat fitted curve, though single readings scatter.
Test: qHTS RealTime-Glo MT Cell Viability Assay in HepG2 cells - 16 hour (AID 1224885); also: nearly all actives have a fitted effect of over 50% in size
Settings: RealTime-Glo luminescence; series mostly up to 76.8 µM
In short: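 Luminescence read-out: viable HepG2 cells reduce a prosubstrate to a NanoLuc substrate, giving a signal proportional to live cell number. Reads taken at 0, 8, 16, 24, 32 and 40 h of compound exposure at 37 C.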

| Compound | outcome |
| --- | --- |
| C[C@]12CCC(=O)C=C1CC[C@H]1[C@@H]3CC[C@](O)(C(=O)CO)[C@@]3(C)C[C@H](O)[C@@]12F | inactive |
| CC(N)CCCC(C)(C)O (stereo not drawn) | inactive |
| CCCCOC(=O)[C@H](C)O | inactive |
| O=C(CCCl)NCCc1ccccc1 | inactive |
| COc1cc2c(cc1OC)CN(C(=O)[C@H](C)N[C@@H](CCc1ccccc1)C(=O)O)[C@H](C(=O)O)C2 | inactive |
| CC(=O)CCc1ccc(OC(C)=O)cc1 | inactive |
| Cc1cc(C)c(C(=O)O)c(C)c1 | inactive |
| O=C(NCN1CCOCC1)c1cnccn1 | inactive |
| COC(C)(OC)OC | inactive |
| Cc1c(NC(=O)c2cccnc2)c(=O)n(-c2ccccc2)n1C | inactive |
| CC1OCCC1=O (stereo not drawn) | inactive |
| Cc1ccc(C(=O)O)cc1[N+](=O)[O-] | inactive |
| CC1c2ccccc2CN1NC(=O)c1ccc(Cl)c(S(N)(=O)=O)c1 (stereo not drawn) | inactive |
| C=CC(=O)OCC1CCCO1 (stereo not drawn) | inactive |
| CCCCCCCCCOC(=O)c1ccccc1C(=O)OCCCCCCCCC | inactive |
| CC(C)COC(=O)c1ccccc1 | inactive |
| COC(=O)c1cc(Cl)cc(Cl)c1 | inactive |
| CCCCOCC(C)O (stereo not drawn) | inactive |
| c1ccc(-c2nn[nH]n2)cc1 | inactive |
| C[C@H]1[C@@H](c2ccccc2)NC(=O)N1C | inactive |
| C=CCCCC | inactive |
| CN(C)CCCO[C@@H]1[C@H]2OC(C)(C)O[C@H]2O[C@@H]1C(O)CO (stereo partly drawn) | inactive |
| ONc1ccccc1 | inactive |
